# From PubChem BioAssay
# This is a sample that favours compounds with a hit; in the whole collection about 3.4% have one here.
# RE007 growth inh – qHTS Assay for Inhibitors of the HIV-1 protein Vpr. AID 651644, 2012. Potency, µM (highest dose often 92.2 µM), hits mostly inhibitors. 360,000 tested, 0.21% active. S. pombe RE007 Vpr strain, BacTiter-Glo ATP luminescence, 24 h; active means well fitted falling curve with a large enough effect; inconclusive means small, poorly fitted or top-dose-only effect; inactive means no such curve, though single readings can be large or run the other way; further: nearly all actives have a fitted effect of over 50% in size
#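 Fission yeast strain RE007, carrying one chromosomally integrated HIV-1 vpr copy, was seeded at OD 0.01 in PMG+AL medium with 23 nL pinned compound. After 24 h at 30 °C and 99% humidity, viability was read by BacTiter-Glo luminescence.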
# AmpC inh no detg – qHTS Inhibitors of AmpC Beta-Lactamase (assay without detergent); AID 485341, 2010; 330,000 tested, 0.52% active; P00811; Potency, µM (series often up to 57.1 µM), actives largely listed as inhibitors; AmpC nitrocefin hydrolysis, absorbance 480 nm, 0.0001% Triton; further: nearly all actives have a fitted effect of over 20% in size
#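 AmpC (5.3 nM in the dispensed reagent) in 20 mM phosphate pH 7.0 with 0.01% (detergent screen) or 0.0001% Triton X-100 was preincubated with compounds for 15 min at room temperature. Nitrocefin was then added from an 800 uM solution, and hydrolysis was followed at 480 nm.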
# Giardia FBPA inh-1 – qHTS Assay for Inhibitors of Fructose-1,6-bisphosphate Aldolase from Giardia Lamblia | A8B2U2 | purified Giardia FBPA | Potency, µM (titrated, usually from 59.6 µM), most hits filed as inhibitors | 290,000 tested, 0.71% active | AID 2451, 2010; further: nearly all actives have a fitted effect of over 55% in size
# Target sequence (A8B2U2 whole entry, looked up): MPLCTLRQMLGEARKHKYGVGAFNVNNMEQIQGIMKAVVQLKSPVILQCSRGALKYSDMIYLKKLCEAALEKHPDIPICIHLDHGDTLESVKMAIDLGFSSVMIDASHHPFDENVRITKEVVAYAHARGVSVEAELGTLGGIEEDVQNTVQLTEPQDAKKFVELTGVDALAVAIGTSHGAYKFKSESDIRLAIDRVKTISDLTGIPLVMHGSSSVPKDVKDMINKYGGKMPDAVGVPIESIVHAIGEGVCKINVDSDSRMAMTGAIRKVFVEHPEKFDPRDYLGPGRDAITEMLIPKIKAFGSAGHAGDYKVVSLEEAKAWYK
#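 Giardia FBPA (40 nM reagent) was preincubated 10 min at RT with compound (up to 57.5 uM final), then substrate plus GAPDH/TPI/NAD/arsenate coupling system with diaphorase/resazurin was added; resorufin fluorescence (525/598 nm) was read after 20 min.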
# Sm TGR inh – qHTS Assay for the Inhibitors of Schistosoma Mansoni Peroxiredoxins | purified TGR, DTNB reduction, TNB absorbance 405 nm | Potency, µM (highest dose often 114 µM), most hits filed as inhibitors | 360,000 tested, 3% active | AID 485364, 2010; further: nearly all actives have a fitted effect of over 60% in size
#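 Kinetic colorimetric format: TGR-catalysed, NADPH-driven DTNB reduction monitored via TNB absorbance. Enzyme dispensed at 20 nM; compound exposure 15 min at room temperature before reaction start.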
# AmpC inh detg – qHTS Inhibitors of AmpC Beta-Lactamase (assay with detergent); P00811; AmpC hydrolysis of nitrocefin, absorbance 480 nm, 0.01% Triton; Potency, µM (doses to about 114 µM), usual class: inhibitors; 370,000 tested, 0.041% active; further: nearly all actives have a fitted effect of over 25% in size
#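 20 mM phosphate pH 7.0 + 0.01% (detergent screen) or 0.0001% Triton X-100; 5.3 nM AmpC reagent; cpd preinc 15 min RT; nitrocefin (800 uM stock) to start; A480 q20 s × 4 min; Activity was normalised to no-enzyme and no-compound control wells.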
# Giardia growth – qHTS Assay for Inhibitors of Fructose-1,6-bisphosphate Aldolase from Giardia Lamblia: Giardia lamblia growth inhibition | AID 2785, 2010 | shares compounds with Giardia FBPA inh-1 | Giardia lamblia trophozoite growth inhibition | Potency, µM (titrated, usually from 57.5 µM), actives largely listed as inhibitors | 1,500 tested, 5% active;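 further: trophozoites exposed to compound for 48 h at 37 °C; nearly all actives have a fitted effect of over 70% in size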
# Mammal cell tox – qHTS Assay for Inhibitors of Fructose-1,6-bisphosphate Aldolase from Giardia Lamblia: Mammalian cellular toxicity; shares compounds with Giardia FBPA inh-1; mammalian cell viability counter-screen, qHTS; 1,500 tested, 4% active; Potency, µM (highest dose often 57.5 µM), usual class: inhibitors;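 further: Chinese hamster ovary cells used as mammalian cytotoxicity surrogate; viability measured as cellular ATP by luminescence; compound exposure lasted 48 h before reading; nearly all actives have a fitted effect of over 60% in size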
# Giardia FBPA inh-2 – qHTS Assay for Inhibitors of Fructose-1,6-bisphosphate Aldolase from Giardia Lamblia: Primary screen confirmation; shares compounds with Giardia FBPA inh-1; 1,500 tested, 5% active; AID 2787, 2010; purified Giardia aldolase enzyme activity, qHTS; Potency, µM (doses to about 57.5 µM), actives largely listed as inhibitors; further: nearly all actives have a fitted effect of over 45% in size
# Rabbit aldolase – qHTS Assay for Inhibitors of Fructose-1,6-bisphosphate Aldolase from Giardia Lamblia: Rabbit FBPA Selectivity. 1,500 tested, 4% active. Potency, µM (highest dose often 57.5 µM), hits mostly inhibitors. Rabbit muscle FBPA enzyme inhibition, selectivity counter-screen. shares compounds with Giardia FBPA inh-1; further: nearly all actives have a fitted effect of over 60% in size
# GAPDH coupling – qHTS Assay for Inhibitors of Fructose-1,6-bisphosphate Aldolase from Giardia Lamblia: Coupling assay counterscreen confirmation | shares compounds with Giardia FBPA inh-1 | GAPDH coupling enzyme counterscreen, biochemical, qHTS | Potency, µM (series often up to 57.5 µM), most hits filed as inhibitors | 1,500 tested, 6% active | AID 2795, 2010; further: nearly all actives have a fitted effect of over 55% in size
# A number is an active result; 0 = inactive; ? = inconclusive; - = not tested or not shown; [ ] = another dose, or the depositor's remark. Unless noted, the call rests on the fitted dose curve; in most records, active means well fitted curve in the direction sought with a large enough effect; inconclusive means small, poorly fitted or top-dose-only effect, or another doubt; inactive means no such curve, though single readings can be large; an effect the other way counts as inactive or inconclusive.
SMILES,RE007 growth inh,AmpC inh no detg,Giardia FBPA inh-1,Sm TGR inh,AmpC inh detg,Giardia growth,Mammal cell tox,Giardia FBPA inh-2,Rabbit aldolase,GAPDH coupling
COc1ccc(-c2cnnn2-c2ccc(NC(=O)c3ccc(S(=O)(=O)N4CCCCC4)cc3)cc2)cc1OC,0,0,0,0,0,-,-,-,-,-
CN(C(=O)CC1C(=O)NCCN1CC1CCCCC1)C1CCOCC1 (centres undefined),0,0,0,?,0,-,-,-,-,-
O=C(NC(=S)Nc1ccc(CN2CCOCC2)cc1)c1cccc(F)c1,0,0,11.2µM,?,0,0,0,0,0,0
COCCn1nnnc1C(c1ccccc1)N1CCN(c2ccccc2)CC1 (centres undefined),0,0,0,0,0,-,-,-,-,-
CN1CCN(C(=S)c2ccc(Br)cc2)CC1,0,0,16µM,0,0,0[10.4 µM],0,0,?,?
Cc1ccc(-n2c(SCC(=O)NCc3ccco3)nc3sc(C)c(C)c3c2=O)cc1,0,0,0,0,0,-,-,-,-,-
CCN1CCN(CC(=O)Nc2ccc(OC(F)(F)F)cc2)CC1,0,0,17.8µM,0,0,0,0,0,0,0
Cc1ccccc1C(=O)Nc1nnc(-c2cccnc2)o1,0,0,16µM,0,0,?,0,0,0,0
O=C(Nc1nc(-c2ccccn2)cs1)c1ccc2c(c1)OCCO2,0,0,18µM,0,0,0[10.4 µM],?,0,0,0
O=C1CSC(=S)N1,0[18.4 µM],0,7.9µM,0,?,0,0,0,0,0
CN1c2ccccc2C(C)(C)C12CC(c1ccc(Cl)c(S(=O)(=O)N3CCCC3)c1)=NO2 (centres undefined),-,0,0,0,0,-,-,-,-,-
COC(=O)c1sc(NC(=S)NC(=O)c2cc(OC)c(OC)c(OC)c2)nc1C,0,0,3.16µM,0,0,0[10.4 µM],0,0,0,0
COc1cccc(CN(C(=O)c2cc3ccccc3oc2=O)C2CCS(=O)(=O)C2)c1 (centres undefined),0,0,0,0,0,-,-,-,-,-
C[C@H](NC(=O)[C@H]1N2C(=O)c3ccccc3C2SC1(C)C)C(=O)N1CCCCC1 (some centres undefined),0,0,20µM,0,0,0,0,0,0,?
COc1cccc(CNC(=O)CN2C(=O)c3ccccc3S2(=O)=O)c1,0,0,-,0,0,-,-,-,-,-
COc1cc(C(=O)NC(=S)Nc2nccs2)cc(OC)c1OC,0,0,14.1µM,0,0,?,0,0,0,0
C[C@]12CC[C@H](O)CC1=CCC1C2CC[C@@]2(C)C1CC[C@@H]2NCc1ccccc1 (some centres undefined),0,-,-,-,-,-,-,-,-,-
CN(Cc1ccccc1)C(=O)CN1C(=O)NC2(CCCCCCC2)C1=O,0,0,-,0,0,-,-,-,-,-
CNC(=O)c1c2c(nc3ccc(Br)cc13)CCCC2,0,0,0,0,0,-,-,-,-,-
O=C(NC(=S)N1CCN(C/C=C/c2ccccc2)CC1)c1cccnc1,0,0,11.2µM,0,0,0,0,0,0,0
O=C(CSC1=NCCS1)NCc1ccco1,0,0,0,0,?,-,-,-,-,-
Cc1ccc(C(=O)Nc2nc(-c3ccccn3)cs2)o1,0,0,13µM,0,0,?,?,0,0,0
O=C(CCN1CCN(c2ccccc2F)CC1)Nc1ccc(F)cc1,0,0,0,?,0,-,-,-,-,-
